Results filed as inconclusive are left out. Calls of active or inactive are those of the source. The calls were made as follows: active = hit-call score of the fitted dose curve at least 0.9, where 1 is the maximum; inconclusive = response in the unintended direction; inactive = score below 0.9.

Read-out in this assay: ABC Transporter (ABCB1), ABCB1 (gene 5243)
Description: CLD_ABCB1_24hr: CellzDirect (CLD) Gene Expression Assay for ABC Transporter (ABCB1) at 24 hours (AID 2283684).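 As to AC50: potency for increase in ABCB1 mRNA relative to DMSO vehicle.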 The method, then: CLD_24hr is a cell-based, multiplexed-readout assay that uses hepatocyte, a human liver primary cell, with measurements taken at 24 hours after chemical dosing in a 96-well plate.CLD_ABCB1_24hr is one of 16 assay component(s) measured or calculated from the CLD_24hr assay. It is designed to make measurements of mRNA induction, a form of inducible reporter, as detected with chemiluminescence signals by Quantitative Nuclease Protection Assay (qNPA) technology.Data from the assay component CLD_ABCB1_24hr was analyzed at the endpoint, CLD_ABCB1_24hr, in the positive analysis fitting direction relative to DMSO as the negative control and baseline of activity. Using a type of inducible reporter, gain-of-signal activity can be used to understand changes in the reporter gene as they relate to the gene ABCB1. Furthermore, this assay endpoint can be referred to as a primary readout. To generalize the intended target to other relatable targets, this assay endpoint is annotated to the transporter intended target family, where subfamily is ABC transporter.
Human hepatocyte cultures were treated daily for two consecutive days with fresh dosing solutions containing appropriate concentrations of the 320 ToxCast chemicals (chemical identities were blinded to CellzDirect and other ToxCast collaborators), vehicle control (0.2% DMSO), and positive control inducers as summarized in Table 1. Due to the large number of treatment groups and chemicals examined, the ToxCast chemicals were divided into two groups (spanning two independent cultures of hepatocytes from separate donor preparations (Hu778: ToxCast plates 1 and 2; Hu776: ToxCast plates 3 and 4). Each preparation of human hepatocyte cultures was treated with respective vehicle control, medium only control, set of six positive controls/reference chemicals for the five hepatic receptor pathways, and a subset of eight of the ToxCast chemicals (indoxacarb, pyrithiobac-sodium, norflurazon, cyhalofop-butyl, methomyl, thiram, acetochlor, and propiconazole). These replicate data, coupled with internal replicates designed within the blinded ToxCast chemical library, provided additional data to evaluate interindividual differences between hepatocyte preparations and their potential impact on chemical profiles.Cell morphology and integrity were evaluated using phase-contrast microscopy as an indicator of hepatocyte cell health (Tyson & Green, 1987). Cultures for each treatment group (i.e., media, vehicle [0.2% DMSO], positive control inducers [multiple concentrations], and the ToxCast chemicals [multiple concentrations]) were observed and cell morphology was assessed relative to vehicle control cultures at each harvest time point (0, 6, 24, or 48 h). […] Images were evaluated at the conclusion of the study to assess changes in cell integrity and account for the effects of chemical exposure on uncharacteristic changes in concentration-dependent gene expression profiles. The results from these determinations of apparent cytotoxicity were annotated (yes/no) alongside the corresponding qNPA data for reference.At the conclusion of each treatment period, hepatocyte cultures (96-well) were washed with 1 volume of HBSS, lysed by addition of 25 ul ArrayPlate lysis buffer (HTG, Tucson, AZ), and 70 ul/well of Denaturation Oil, denatured by incubation at 95C for 10 min, and frozen at approximately -70C until analysis by nuclease protection assay (qNPA) (Roberts et al., 2007). For qNPA analysis, cell lysates were thawed at 50C for approximately 30 min, qNPA probes were added, and samples were incubated at 95C for 10 min to begin the detection process by denaturing the target RNA, dissociating the duplexes and secondary structure hybridization. At the conclusion of the hybridization period, S1 nuclease reagent was added to each sample to digest all nonprotected nucleotides at 50C for 60-90 min. […]
As to `Nc1cnn(-c2ccccc2)c(=O)c1Cl`, the compound was called inactive.
The same measure, in the same setting: under `Cc1cnc(C2=NC(C)(C(C)C)C(=O)N2)c(C(=O)O)c1` (stereo not given) stands “inactive”.
For `N#CN=C1SCCN1Cc1ccc(Cl)nc1`, the compound was called inactive.
Same read-out and setting: under `COCC(C)N(C(=O)CCl)c1c(C)csc1C` (stereo not given) stands “inactive”; under `CN=C=S`, “inactive”.
In general, AC50 refers to the concentration at which the activity in the assay is half-maximal. For `CCCCC(O)(Cn1cncn1)c1ccc(Cl)cc1Cl` (stereo not given), the AC50 was 31.9 µM (active).
As to `O=C(Nc1ccccc1-c1ccc(Cl)cc1)c1cccnc1Cl`, the call was inactive.
On the same count and under the same terms, under `COP(=S)(OC)Oc1ccc([N+](=O)[O-])c(C)c1` stands “inactive”.
For the compound `O=C1C2CC=CCC2C(=O)N1SC(Cl)(Cl)Cl` (stereo not given), the outcome was inactive.
With `COP(=S)(OC)SCn1nnc2ccccc2c1=O`, the call was inactive.
For the compound `O=c1n(Cl)c(=O)n(Cl)c(=O)n1Cl`, the compound was called inactive.
On the same count and under the same terms, the result for `CNC(=O)Oc1cccc2ccccc12` reads “inactive”; that for `CS(=O)(=O)c1cc(C(F)(F)F)ccc1C(=O)c1cnoc1C1CC1`, “inactive”; that for `CC(C)N1C(=O)c2ccccc2NS1(=O)=O`, “inactive”.
Regarding `CCOP(=S)(OCC)Oc1nc(Cl)n(C(C)C)n1`, the compound was classed as inactive.
Still for that read-out and setting: under `CC1(C)C(C=C(Cl)Cl)C1C(=O)OC(C#N)c1cccc(Oc2ccccc2)c1` (stereo not given) stands “inactive”.
The same measure, in the same setting: under `CO/N=C(/C1=NOCCO1)c1ccccc1Oc1ncnc(Oc2ccccc2Cl)c1F` stands “inactive”; under `CC(C)Nc1nc(Cl)nc(NC(C)C)n1`, “inactive”; under `CCCC(=NOCC)C1=C(O)CC(CC(C)SCC)CC1=O` (stereo not given), “inactive”.
`CCOc1cc(C(C)(C)C)ccc1C1COC(c2c(F)cccc2F)=N1` (stereo not given): the result was inactive.
The same measure, in the same setting: under `CC1(C)CCC(=Cc2ccc(Cl)cc2)C1(O)Cn1cncn1` (stereo not given) stands “inactive”; under `COc1ccc(-c2ccccc2)cc1NNC(=O)OC(C)C`, “inactive”; under `O=P(O)(O)CCCl`, “inactive”.
Consider `Cc1ccc(N=CN(C)C=Nc2ccc(C)cc2C)c(C)c1`, for which the AC50 is 28.2 µM (active).
With `Clc1nc(Cl)nc(Nc2ccccc2Cl)n1`, the result was inactive.
For the compound `CCCCC(C#N)(Cn1cncn1)c1ccc(Cl)cc1` (stereo not given), the result was inactive.
Consider `Clc1cccc(C(Cl)(Cl)Cl)n1`, for which the compound was classed as inactive.
On the same count and under the same terms, the result for `COC(=O)c1c(C(F)F)nc(C(F)(F)F)c(C2=NCCS2)c1CC(C)C` reads “inactive”; that for `CC(C)N1C(=O)N(c2ccccc2)CSC1=NC(C)(C)C`, “inactive”; that for `CC1(C)C(C(=O)OC(C#N)c2cccc(Oc3ccccc3)c2)C1(C)C` (stereo not given), “inactive”.
On the same count and under the same terms, under `CCCN(CC)CC1COC2(CCC(C(C)(C)C)CC2)O1` (stereo not given) stands “inactive”.
With `Cc1c(COC(=O)[C@@H]2[C@H](/C=C(\Cl)C(F)(F)F)C2(C)C)cccc1-c1ccccc1`, the AC50 was 29.9 µM (active).
Turning to `CSC(=O)c1c(C(F)F)nc(C(F)(F)F)c(C(=O)SC)c1CC(C)C`, the call was inactive.
In the case of `CC1(C)CON(Cc2ccccc2Cl)C1=O`, the compound was classed as inactive.
On the same count and under the same terms, the result for `CC(C)(C)C(=O)C(Oc1ccc(Cl)cc1)n1cncn1` (stereo not given) reads “inactive”; that for `COc1cc(Cl)c(OC)cc1Cl`, “inactive”.
Still for that read-out and setting: under `CS(=O)(=O)c1ccc(C(=O)C2C(=O)CCCC2=O)c([N+](=O)[O-])c1` stands “inactive”.
Still for that read-out and setting: under `CCOc1nc(C(Cl)(Cl)Cl)ns1` stands “inactive”.
For the compound `C=CCOC(=O)C(C)(C)OC(=O)c1cc(-n2c(=O)cc(C(F)(F)F)n(C)c2=O)ccc1Cl`, the compound was called inactive.
Still for that read-out and setting: under `CCCCOCN(C(=O)CCl)c1c(CC)cccc1CC` stands “inactive”.

Values taken from PubChem BioAssay (EPA / NIEHS).
